We go through 108 sequences from PubChem BioAssay AID1508600 (Functional Genomics Laboratory (NCATS/FGL), 2020).

Among all 53,000 sequences or so, about 3,700 (7%) were called active. Only a selection was taken, and actives are over-represented in it overall. Values without a mark were called inactive.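 The calls were made as follows: active = gene knockdowns whose robust z-score for IL-1 alpha signal is at least 2 or at most -2, so actives lie on both sides; inactive = the rest.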

The assay can be described thus: Components of the Cytosolic LPS Sensing Pathway: Gene Identification via Genome-wide siRNA Screen.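 Also: robust z of the log signal after scaling to non-targeting control siRNA wells of the plate.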 As to conditions: RAW264.7 macrophages, IL-1a HTRF, actives lie on both sides, screened at 100 nM (by protocol), cells primed 5 h with Pam3CSK4 first. Summed up: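 Mouse macrophage line RAW264.7 is transfected with siRNA (100 nM final), grown 48h, primed with TLR ligand Pam3CSK4 5 h and given intracellular LipidA 24 h. IL-1a in supernatant is read by HTRF and viability by luminescence.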
Take GGACAGAGCGUGCACUAGATT against Slc66a1: the z-score is -1.32. Turning to CCUGCUACAAGUAUCUCAATT against Fdft1, the z-score is 2.85 (active). As for CCAGAGAGAUACCUGAUCUTT against Tas2r113, the figure is -0.993; as for GCUGCACCAUCAAUUCCCATT against Vpreb3, -1.63; as for GCUGCUUUAGCUUAGUUUUTT against Vwa7, 0.457. As for GGAGAGACCACCCUUUCAGTT against Fahd2a, the figure is -0.432; as for GGUGUUCAGACUACCCUCUTT against Serpina3m, -1.16. As for GGACGCAGACAGGACAAAATT against Parp2, the figure is 2.16 (active); as for GCUAACCAUGUGACAAUAATT against Timm8a1, -1.39; as for GGCUUUGUGGAUUUUGAAGTT against Cabp4, -1.2.

Turning to GGUAUCCUCUCUUGUCUUGTT against Clec9a, the z-score is -0.0393. As for CGAAAAUCAAGCGGAAUUUTT against Zmiz1, the figure is 2.49 (active); as for GGCUAUAAAAGCACAGUUUTT against Slc25a26, -0.61; as for GGACAAGAAAAAGGAUUAGTT against Clptm1, -0.414.

For the sequence GGACGAGUGCCUGUUUUCATT against Med8, the z-score is 4.09 (active). As for GGGAGCAUCAAACAACAAUTT against Tbr1, the z-score was 0.742. As for GCCCUUACAUAAUAGCUUGTT against Tacr2, the figure is 1.56; as for GGGAAUUUUGGAAGAGUCUTT against F630003A18Rik, -3.23 (active).

On to GGUUAUAUUAUGUAGCCUATT against Klf17, for which the z-score was 0.332.

For the sequence GGUAUUUGGAGUACCCUUUTT against Arhgap11a, the z-score was 0.196. Take GGUGCAAGAUCAAGAACUGTT against C1ra: the z-score is 2.78 (active). Take GCACCUGAGAAGCUCAUUGTT against Chil5: the z-score is -1.96. Take GCAGUCUUCCCUCAUCCUUTT against Cox8a: the z-score was 1.74. Under GGACAGAGCCUAGAAAACUTT against Mpdu1 stands -1.15; under GCUCCAUUAUGCCAGACUATT against Madcam1, 0.8; under GGACACCAUAUGGUUAGCUTT against Tedc1, -2.25 (active). Under GCCUGAUACCUUGAAGGAATT against Qpctl stands -0.382; under GGAUGACGUAAUUGACGGCTT against Cyp19a1, 0.0212; under CCGACUCCAGUUGAAUGUUTT against Tgif2, -0.572. Under CCAAAGAAGGUGAGAUUUGTT against Clstn1 stands -0.161; under “GGAUGUAGAUGUUGGUUUUTT against Kcnj14”, 2.52 (active); under GCUUUGUGAUGGAUUACUATT against Ccl4, 1.85. On to GAGAGAGAAUACCACUGUGTT against Gm5431, for which the z-score is -0.244. Under UCAGCUGGUUUUAAUCUCUTT against Olfr1029 stands -0.193; under GGCUGGCAUCACCAUCAAATT against Kit, 0.429. As for CCGUGACGAGCUUGUGGUUTT against Ap3b2, the figure is 0.788; as for GGAGAUCAAAGAAUCUUGGTT against Arhgap45, -4.45 (active). Under GGUGUGCUCUGUAAAUCAUTT against Trappc2 stands 0.656; under GCUCAUACCUAUCUCAAGGTT against Tnfsf9, 0.365; under GGGAGGGAUGCAGUAAAUGTT against Acaa1a, -0.337. Take “GCUGUUUUAUCUCCAAUGGTT against Araf”: the z-score is 1.73. Take GGCAUUGACAUCAUGUACUTT against Agxt: the z-score was 1.1. Under GGGACACACCAUCAAAAGGTT against Kank4 stands -2.32 (active). Under CCUCUUCUGCGCGGAUUUGTT against Ffar4 stands 0.708. As for GGAAAGGCUCAAUGAGAGCTT against Nipa2, the z-score is -3.3 (active).

Take GGAGAAAGUGGACAGGGCUTT against Jph4: the z-score was 0.00563.

Turning to GGUAAAGACAAGAUUAAAGTT against Cyp39a1, the z-score is -0.308. Under GGUUCUUCAGGCCACUGAUTT against Dnaaf2 stands 0.982; under “CCUUGACCUUAAUGUCUUCTT against Fgf23”, 2.05 (active); under GAAAAGAGUUUCCACGAGATT against Il19, 0.0645. Under GCCUAUUCGAAUUUGGGAATT against Ogt stands -0.0977; under GGACAUUGACCUGUUCGGCTT against Eef1d, 0.952; under GGAGACUCCAUACCAGUGUTT against Zfp329, 1.78. Regarding GCACCAAAUUCACUAGAGUTT against Cd24a, the z-score was 0.83. As for GCAGUAGUCUUGGAAUUAATT against Bhlhe41, the figure is 2.15 (active); as for GGAAAUCAGAAUUCCAAAATT against Cntn6, 1.56; as for CCUUAGAUAUCUACUGUAATT against Trim2, 1.37. Turning to GAUGUCCUUCACCUUUGCCTT against Atp5d, the z-score was -1.9. Under GGCAGACAGUCUAACAGAUTT against Krt6a stands 0.283; under GCACAUUGGGAUAGCUGCATT against Trim65, 1.48; under CCUUGAGAAAGCUCCAGUUTT against Cldn9, 0.0773.

Consider GCCCAAAAAUACUGGAUAUTT against Atp6ap2, for which the z-score was -2. On to GCUAUGAAGCAAUUGUGGATT against Fasn, for which the z-score is -0.527. As for GGAGAGAGAUGCCCAAAUCTT against Zfp507, the figure is -0.362; as for GGCAUAGCCACUAAAAAAATT against Muc2, -0.832; as for GCACCGUGUGACCAUGAACTT against Akt1, 3.96 (active).

In the case of CCAUCAGGUUUAAGUCGUATT against Vps36, the z-score was -0.698. Under UGAAUAAGGUGUGGUGCUCTT against Vmn1r148 stands 0.607. As for GGAACGAAUGAAAAGACUUTT against Tpp2, the figure is 0.35. Under GCUGGAUACUAAUUGCUUATT against Parva stands 1.27; under GGCCUUAGAGAAAAUCUUUTT against Brd3, 0.871; under GGAAAAGAAAGAUGUGACUTT against Trappc9, -2.55 (active). GGCUCAAGGCUGAGUUUCATT against En2: the z-score was 0.704. As for GGAUCUUAAGAAGUUCCAATT against Chchd6, the figure is -0.104. As for GGUGGUAGAACUGUUAAAATT against Klc2, the figure is 0.311; as for GCAGAACCGCCAACCAACATT against Smarcc2, -2.03 (active). As for “CCAAGAUUCAUAAGAAGGCTT against Tas2r131”, the figure is 0.646. For the sequence GGAUGUGACGCACACAUGUTT against Cdip1, the z-score was 1.11.

Regarding GGUGUUUGAAGAGCUGACATT against Pde6b, the z-score is -1.85. As for GGGUCAUGAAACCUACCUUTT against Hikeshi, the figure is 0.182; as for GGUGGUGGAAUGCUAAAAATT against Gys1, 2.29 (active); as for UCACUUGUACCAAAAAUGATT against Adcy1, -1.43.

For GGGUCUACAAUCACCAGACTT against Wnt10a, the z-score was 1.15. As for GAGCAAUAAGCUAGGGUGATT against Olfr1428, the figure is 0.239; as for GGAAUAAUAGAGGAAUGAGTT against Bclaf1, -1.61; as for GCACGAUGUCUCAGCUCUATT against Nipal3, -2.89 (active). With GGUUCAGACAAGCAUCUAGTT against Sbp, the z-score is -1.04. Under CCCUGGUAAACACCAAUAGTT against Ctnna1 stands 0.849. As for GCACGUGAACACAAACCCGTT against Nup50, the figure is -1.13; as for GCACGAAUCCUUGGAGAAATT against Batf2, -0.254. Under CGAGCUUAUGCUGAAACCATT against 3830417A13Rik stands -2.45 (active); under GCUACAAUUGGCCUUAUCUTT against Stpg2, -3.03 (active); under GGCCAUGGUGGCGUGUUAUTT against Egln2, -0.524. In the case of GGGUUUCUUCCCUGAGCUATT against Nxf7, the z-score is -1.97.

For the sequence GGUGAUGAUCCCAUGGGUUTT against Ube2g2, the z-score was -0.289. Under GGGCAGAGUGAUGUUGUCATT against Gsdmd stands -3.34 (active). As for GGGCAGCUACGUCAUUAAGTT against Prkg2, the figure is -0.442.

Take GGAAUAAAGUGUUGUGUCATT against Wfdc15b: the z-score is -0.118. As for GGCACUGGGCAAACAUUAATT against Ptprcap, the figure is 1.09; as for CCCUAGGUCAUAGCUUGACTT against Crtc1, 1.58; as for GCCGAGCUCAUCAUCAUGATT against Prss40, 2.5 (active).

Take GCAUUCAGAAAGUGUAUAATT against Tspan3: the z-score was -0.0953. As for GGAUCAACAUGGUCUCCUCTT against Stambpl1, the figure is -1.63; as for GGAUGGACCAUCAGCUUCATT against Olfr1152, -2.25 (active).

In the case of UUUCAAUCUGUAGCUUUCCTT against Krt86, the z-score was 0.071. As to GGCUUACUUCAUUUCAGUUTT against Zfp526, the z-score was 0.0808. As for GGCAUGUGGAAAACCUCCUTT against Lrrc46, the figure is -0.413. Under GGGCCCAUUUUCAGAAAUGTT against Tagln3 stands 0.0546.
